Bioassay records (PubChem BioAssay)
Rows were chosen to be rich in hits. Some 3.2% of all compounds tested hit in one or more screens of this group.
Tau FP inhib: inhibitors of human tau fibril formation; P10636; K18 P301L tau heparin fibrillization, Alexa594 FP, 6 h; Potency, µM (titrated, usually from 57.7 µM), for inactives: at the top dose activity, negative = inhibition, usual class: inhibitors; 0.39% of 280,000 active; AID 1468; further: nearly all actives have a fitted effect of over 55% in size
Target sequence (P10636 561-689 P618L limits assumed): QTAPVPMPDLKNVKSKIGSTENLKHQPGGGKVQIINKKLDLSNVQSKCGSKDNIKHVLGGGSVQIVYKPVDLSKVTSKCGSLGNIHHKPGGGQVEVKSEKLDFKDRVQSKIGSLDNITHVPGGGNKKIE
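K18 P301L tau (15 uM unlabeled/0.24 uM Alexa 594-labeled, final) + compound + heparin 20 uM final; 100 mM NaOAc pH 7; 6 hr 37 C; ThT 30 uM final added, 1 hr RT; FP ex 555/em 632 nm.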
TRb-SRC2 inh: inhibitors of human thyroid hormone receptor beta-SRC2 interaction; TRbeta-SRC2 peptide binding, fluorescence polarization; receptor liganded with 1 µM T3; 0.065% of 280,000 active; Potency, µM (series often up to 106 µM), inactives show at the top dose activity change, negative = inhibition, usual class: inhibitors; AID 1469; P10828;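 further: plate controls were bound peptide for no effect and peptide without receptor for full effect; nearly all actives have a fitted effect of over 50% in size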
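Polarization signal, normalized between peptide-alone and full complex controls, measured compound effects on T3-liganded human TRb LBD (0.6 uM) binding 20 nM Texas Red SRC2 peptide after 5 hr.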
GoLoco inh red: inhibitors of human Gai1-RGS12 GoLoco interaction (red fluorophore); P63096; Gai1:RGS12 GoLoco peptide FP, rhodamine, 10 min; Potency, µM (highest dose often 61.6 µM), for the others: at the top dose activity, negative = inhibition, hits mostly inhibitors; 0.44% of 230,000 active; active means well fitted inhibition curve with a large enough effect, not every such curve was filed as active; inactive means no such curve, though single readings can be large or run the other way; further: nearly all actives have a fitted effect of over 30% in size
Target sequence (P63096 whole entry, looked up): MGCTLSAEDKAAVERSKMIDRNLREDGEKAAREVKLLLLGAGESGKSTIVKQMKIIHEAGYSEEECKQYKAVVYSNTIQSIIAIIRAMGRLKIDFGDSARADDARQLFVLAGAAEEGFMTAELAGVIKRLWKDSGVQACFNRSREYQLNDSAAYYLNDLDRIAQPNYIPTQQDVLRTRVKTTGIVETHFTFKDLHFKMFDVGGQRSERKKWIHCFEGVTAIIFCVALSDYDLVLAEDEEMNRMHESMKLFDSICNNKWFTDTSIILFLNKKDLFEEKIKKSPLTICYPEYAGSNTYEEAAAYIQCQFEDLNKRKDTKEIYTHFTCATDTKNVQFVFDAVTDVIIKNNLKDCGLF
Tau fluor cs: counter-screen for tau fibril formation inhibitors | tau K18 P301L Alexa594 fluorescence, heparin fibrillization | 0.93% of 280,000 active | Potency, µM (highest dose often 57.7 µM), for the others: top-dose activity change, negative = decrease; further: nearly all actives have a fitted effect of over 55% in size
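Human tau K18 P301L (15 uM unlabeled, 0.24 uM Alexa 594-labeled) in 100 mM sodium acetate pH 7 with 20 uM heparin, 6 hr at 37 C. ThT 30 uM added, 1 hr ambient; Alexa 594 FP and total fluorescence read at 555/632 nm.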
TR SRC2 fluor cs: Texas Red fluorescence interference in TRb-SRC2 counter-screen; TRb/SRC2 Texas Red total fluorescence interference; Potency, µM (series often up to 106 µM), for the others: at the top dose fluorescence change, negative = quenching; 0.29% of 280,000 active; AID 1479; active means well fitted curve in either direction with a large enough effect; inconclusive means small, poorly fitted or top-dose-only effect
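Human TRβ ligand-binding domain (0.6 uM) and Texas Red SRC2 peptide (20 nM) in Tris buffer with 1 uM T3 and 5% DMSO were incubated with pinned compound for 5 hr at ambient temperature. Total fluorescence was computed as S + 2P (555/632 nm).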
Tau fibril ThT: inhibitors of human tau fibril formation, thioflavin T binding; AID 1460; P10636; 2.1% of 270,000 active; Potency, µM (series often up to 57.4 µM), inactives show at the highest dose activity, negative = inhibition, actives largely listed as inhibitors; recombinant tau K18 P301L (four-repeat tau fragment), heparin-induced fibrillization, ThT fluorescence; further: nearly all actives have a fitted effect of over 55% in size
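Aggregation was driven by heparin (20 uM final) acting on recombinant tau […] bearing P301L in 100 mM sodium acetate pH 7; fibrils were detected with Thioflavin T.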
* marks the source's active call; other numbers are inactive results; [ ] = another dose, or the depositor's remark. Unless noted, the call rests on the fitted dose curve; in most records, active means well fitted curve in the direction sought with a large enough effect; inconclusive means small, poorly fitted or top-dose-only effect, or another doubt; inactive means no such curve, though single readings can be large; an effect the other way counts as inactive or inconclusive. Unless noted, on the % scale 0 is the no-effect control and ±100 the full control effect; potency means the concentration at half of the fitted maximal effect.

Results for C[n+]1cccc(/C=N/NC(=O)CC23CC4CC(CC(C4)C2)C3)c1 ?
Tau FP inhib: 2%; TRb-SRC2 inh: -4%; GoLoco inh red: 4µM*; Tau fluor cs: -4%; TR SRC2 fluor cs: -1%

Results for COC(=O)C1=C(C)N(c2cccc(OC)c2)C(=O)/C1=C\c1ccco1 ?
Tau FP inhib: -11%; TRb-SRC2 inh: 3%[53 µM]; GoLoco inh red: 6%; Tau fluor cs: -20%; TR SRC2 fluor cs: -1%[53 µM]; Tau fibril ThT: inconclusive

Results for CN1C(=O)C(Cl)(Cl)C(=O)c2ccccc21 ?
Tau FP inhib: 7.1µM*; TRb-SRC2 inh: -3%; GoLoco inh red: -5%; Tau fluor cs: -20%; TR SRC2 fluor cs: -3%; Tau fibril ThT: 4µM*

Results for Cc1c(O)ccc(/C=N/Nc2nc(-c3cccnc3)nc3ccccc23)c1O ?
Tau FP inhib: inconclusive; TRb-SRC2 inh: 12%; GoLoco inh red: 19%; Tau fluor cs: inconclusive; TR SRC2 fluor cs: -29%; Tau fibril ThT: inconclusive

What do the screens show for `CC(=O)/C=C(\C)N=Nc1c(O)[nH]c2ccccc12`?
Tau FP inhib: -4%; TRb-SRC2 inh: -1%; GoLoco inh red: -2%; Tau fluor cs: -11%; TR SRC2 fluor cs: -3%; Tau fibril ThT: 7.9µM*

How did Cc1nc(NC(=O)c2ccccc2)sc1-c1csc(Nc2cccc(F)c2)n1 do in these assays?
Tau FP inhib: inconclusive; TRb-SRC2 inh: -7%; GoLoco inh red: -2%; Tau fluor cs: 11µM*[quencher]; TR SRC2 fluor cs: -3%; Tau fibril ThT: 7.9µM*

What do the screens show for `Cc1cc(C)nc(SCC(=O)NC2=NC(=O)C(C)S2)n1` (stereo unspecified)?
Tau FP inhib: inconclusive; TRb-SRC2 inh: -6%; GoLoco inh red: -13%; Tau fluor cs: -8%; TR SRC2 fluor cs: -3%; Tau fibril ThT: inconclusive

What do the screens show for `C/C(=N\NC(=O)CNc1cccc(C(F)(F)F)c1)c1cccs1`?
Tau FP inhib: -7%; TRb-SRC2 inh: -4%; GoLoco inh red: 3%; Tau fluor cs: -20%; TR SRC2 fluor cs: -1%; Tau fibril ThT: -14%

What do the screens show for `O=C1OCCN1C(=O)[C@H]1[C@H](c2ccc(F)cc2)C(c2cccc(Cl)c2)=NN1c1ccccc1`?
Tau FP inhib: -10%; TRb-SRC2 inh: 4%; GoLoco inh red: 6%; Tau fluor cs: inconclusive; TR SRC2 fluor cs: -3%; Tau fibril ThT: -4%

Results for CS/C(N)=N/N=C/c1cc(Br)cc(Br)c1O ?
Tau FP inhib: inconclusive; TRb-SRC2 inh: 0%; GoLoco inh red: 7%; Tau fluor cs: inconclusive; TR SRC2 fluor cs: -3%; Tau fibril ThT: inconclusive

What do the screens show for `O=C1[C@H]2[C@H]3[C@H](O)[C@H](O)C/C(=N/OC[C@@H](O)COCc4ccco4)[C@@H]3CC[C@@H]2C(=O)N1Cc1ccc2c(c1)OCO2`?
Tau FP inhib: -1%[11.6 µM]; TRb-SRC2 inh: -2%[11.2 µM]; Tau fluor cs: -4%[11.6 µM]; TR SRC2 fluor cs: -2%[11.2 µM]; Tau fibril ThT: -2%[11.5 µM]

Results for CCOC(=O)c1sc(NC(=O)CSc2n[nH]c(-c3ccncc3)n2)c(C#N)c1C ?
Tau FP inhib: -6%; TRb-SRC2 inh: 6%; GoLoco inh red: 24%; Tau fluor cs: -21%; TR SRC2 fluor cs: 2%; Tau fibril ThT: -18%

How did O=c1c(-c2c(O)cc(O)c3c(=O)cc(-c4ccc(O)cc4)oc23)c(-c2ccc(O)cc2)oc2cc(O)cc(O)c12 do in these assays?
Tau FP inhib: inconclusive; TRb-SRC2 inh: 15%; GoLoco inh red: 13%; Tau fluor cs: inconclusive; TR SRC2 fluor cs: -14%; Tau fibril ThT: 16µM*

What do the screens show for `COc1cccc(NC2=Nc3cccc4cccc2c34)c1`?
Tau FP inhib: 15%; TRb-SRC2 inh: 6%; GoLoco inh red: 0%; Tau fluor cs: inconclusive; TR SRC2 fluor cs: 4%; Tau fibril ThT: 11µM*

Results for CCN1CCc2c(sc(N)c2C#N)C1 ?
Tau FP inhib: -9%; TRb-SRC2 inh: 0%; GoLoco inh red: 64%; Tau fluor cs: -9%; TR SRC2 fluor cs: 6%; Tau fibril ThT: inconclusive

Results for CCOC(=O)N1CCN(S(=O)(=O)c2ccc(C(=O)NNc3nc4c(C)cccc4s3)cc2)CC1 ?
Tau FP inhib: inconclusive; TRb-SRC2 inh: 1%; GoLoco inh red: 3%; Tau fluor cs: inconclusive; TR SRC2 fluor cs: -1%; Tau fibril ThT: 20µM*

What do the screens show for `COc1ccc(Nc2ccnc3ccccc23)cc1`?
Tau FP inhib: -1%; TRb-SRC2 inh: 3%; GoLoco inh red: 12%; Tau fluor cs: 0%; TR SRC2 fluor cs: -8%; Tau fibril ThT: 5%

How did O=[N+]([O-])c1ccc(-c2ccc(/C=N/c3c(-c4ccco4)nc4ccccn34)o2)c(Cl)c1 do in these assays?
Tau FP inhib: -6%; TRb-SRC2 inh: -4%; GoLoco inh red: 46%; Tau fluor cs: -28%; TR SRC2 fluor cs: 1%; Tau fibril ThT: 2µM*

What do the screens show for `O=c1c2c3c(sc2[nH]c(=S)n1Cc1ccco1)CCC3`?
Tau FP inhib: -13%; TRb-SRC2 inh: 2%; GoLoco inh red: -1%; Tau fluor cs: -16%; TR SRC2 fluor cs: -4%; Tau fibril ThT: inconclusive

How did Cc1ccc(-c2ccc(/C=C(\C#N)C(N)=S)n2C)cc1 do in these assays?
Tau FP inhib: -3%; TRb-SRC2 inh: -7%; GoLoco inh red: 7%; Tau fluor cs: inconclusive; TR SRC2 fluor cs: -5%; Tau fibril ThT: 1µM*

How did CSc1nnc(C)c(/C=C/Nc2ccc(F)cc2F)n1 do in these assays?
Tau FP inhib: -3%; TRb-SRC2 inh: -2%; GoLoco inh red: 11%; Tau fluor cs: -11%; TR SRC2 fluor cs: -4%; Tau fibril ThT: 25µM*

Results for COc1ccc(OC)c(C2=Nn3c(nnc3-c3cccc(OC)c3OC)SC2)c1 ?
TRb-SRC2 inh: 2%; TR SRC2 fluor cs: -1%

How did O=C(O)c1cccc(N/N=C/c2ccc(-c3ccccc3)cc2)c1 do in these assays?
Tau FP inhib: -6%; TRb-SRC2 inh: 0%; GoLoco inh red: 1%; Tau fluor cs: inconclusive; TR SRC2 fluor cs: -2%; Tau fibril ThT: 14µM*
